# Values of other authors, collected in PubChem BioAssay AID977611.
# The campaign covered roughly 3,900 compounds. About 3,900 (100%) were called active. No cut-off is given here; in the data, nearly all actives have Kd up to about 4200 µM. The set was probably picked from earlier hits. Some of the results follow. Where a SMILES comes first, the peptide text is derived from it. Square brackets hold non-standard residues; d marks the D form. Residues, ends and D or L forms follow the SMILES beside them. Peptide text beside a SMILES is read from it. [ ]: non-standard residue; d: D form. The star is where a group is joined. Lys(Me3) = C[N+](C)(C)CCCC[C@H](N)C(=O)O; Orn(CH(NH2)2) = NC(N)NCCC[C@H](N)C(=O)O; X1 = C[C@H](Cc1ccc(O)cc1)N*; Nva = CCC[C@H](N)C(=O)O
# Assay: PubChem AID 977611
# Conditions: PDB protein-ligand complexes, literature Kd
compound,measurement,setting,value
CC(C)[C@H](NC(=O)[C@H](CC(=O)O)NC(=O)[C@@H](NC(=O)[C@H](CC(=O)O)NC(=O)[C@H](CO[P+](O)(O)O)NC(=O)[C@@H](N)CC(=O)O)[C@@H](C)O[P+](O)(O)O)C(=O)N[C@@H](CCC(=O)O)C(=O)N[C@@H](CCC(=O)O)C(=O)O,Kd,"protein: DNA topoisomerase 2-binding protein 1, PDB entry 3ueo",94 µM (active)
CSCC[C@H](N)C(=O)N[C@@H](C)C(=O)N[C@@H](CO)C(=O)O (H-Met-Ala-Ser-OH),Kd,"protein: human-like mitochondrial peptide deformylase (G47C, L112E mutant), PDB entry 4je8",6.1 µM (active)
H-AEDDVE-OH,Kd,"protein: AH RECEPTOR-INTERACTING PROTEIN, PDB entry 4apo",12.3 µM (active)
CSCC[C@H](NC(=O)[C@H](CCCNC(N)N)NC(=O)[C@H](CO)NC(=O)[C@H](C)N)C(=O)N[C@@H](CCC(=O)O)C(=O)N[C@@H](CCC(=O)O)C(=O)N[C@H](C(=O)N[C@@H](CC(=O)O)C(=O)O)C(C)C (H-AS[Orn(CH(NH2)2)]MEEVD-OH),Kd,"protein: Protein UNC-45, PDB entry 4i2z",13.5 µM (active)
CC(=O)N[C@@H](CC(=O)O)C(=O)N[C@@H](CCC(=O)O)C(=O)N[C@H](C(=O)N[C@@H](CC(=O)O)[C@@H](C)O)C(C)C,Kd,"protein: Procaspase-3 (D175A mutation), PDB entry 4jr0",0.0063 µM (active)
CSCC[C@H](NC(=O)[C@H](CCC(=O)O)NC(=O)[C@@H](NC(=O)[C@H](CC(=O)O)NC(=O)[C@H](C)N)[C@@H](C)O)C(=O)N[C@@H](CCC(=O)O)C(=O)N[C@@H](CCC(=O)O)C(=O)N[C@H](C(=O)N[C@@H](CC(=O)O)C(=O)O)C(C)C (H-ADTEMEEVD-OH),Kd,"protein: TPR repeat-containing protein associated with Hsp90, PDB entry 2lsv",5.41 µM (active)
CCC[C@H](NC(=O)[C@@H](N)CO)C(=O)N[C@@H](CCSC)C(=O)N[C@@H](C)C(=O)N[C@@H](CCC(=O)O)C(=O)N[C@H](C(=O)N[C@@H](CC(=O)O)C(=O)O)C(C)C (H-S[Nva]MAEVD-OH),Kd,"protein: AH RECEPTOR-INTERACTING PROTEIN, PDB entry 4aif",14.4 µM (active)
CC(C)C[C@H](NC(=O)[C@H](CCCNC(N)N)NC(=O)[C@@H](N)CCCNC(N)N)C(=O)N[C@@H](CCC(N)=O)C(=O)N[C@@H](CCCCN)C(=O)NCC(=O)N[C@@H](CC(N)=O)C(=O)N[C@@H](CC(C)C)C(=O)N1CCC[C@H]1C(=O)N[C@H](C(=O)N[C@@H](CCCNC(N)N)C(=O)O)C(C)C (H-[Orn(CH(NH2)2)][Orn(CH(NH2)2)]LQKGNLPV[Orn(CH(NH2)2)]-OH),Kd,"protein: ERK2, PDB entry 2fys",44 µM (active)
CC(C)C[C@H](NC(=O)[C@H](CCC(=O)O)NC(=O)CNC(=O)[C@@H](NC(=O)[C@H](CO[P+](O)(O)O)NC(=O)[C@@H]1CCCN1C(=O)[C@H](CC(=O)O)NC(=O)[C@@H](NC(=O)[C@H](CCC(=O)O)NC(=O)[C@@H](N)CCCCN)C(C)C)[C@@H](C)O)C(=O)N[C@@H](CCC(N)=O)C(=O)O,Kd,"protein: Kelch-like ECH-associated protein 1, PDB entry 3wdz",0.12 µM (active)
CSCC[C@H](NC(=O)[C@H](CCCCN)NC(=O)[C@H](CCC(=O)O)NC(=O)[C@H](CCCCN)NC(=O)[C@H](CCCNC(N)N)NC(=O)[C@@H]1CCCN1C(=O)[C@@H]1CCCN1C(=O)[C@@H](NC(=O)[C@H](CC(C)C)NC(=O)[C@@H]1CCCN1C(=O)[C@@H]1CCCN1C(=O)[C@H](CCC(N)=O)NC(=O)CN)C(C)C)C(=O)N[C@@H](CCCNC(N)N)C(=O)NCC(=O)N[C@@H](CCCCN)C(=O)O (H-GQPPLVPP[Orn(CH(NH2)2)]KEKM[Orn(CH(NH2)2)]GK-OH),Kd,"protein: Grb2-related adaptor protein 2(SH3 domain), PDB entry 1uti",2.4 µM (active)
CSCC[C@H](NC(=O)[C@@H]1CCCN1C(=O)[C@@H](N)[C@@H](C)O)C(=O)N[C@H](C(=O)N[C@@H](CC(N)=O)C(=O)N[C@@H](CCCNC(N)N)C(=O)N[C@@H](CCC(=O)O)C(=O)N[C@@H](CC(N)=O)C(=O)N[C@@H](CCCCN)C(=O)O)C(C)C (H-TPMVN[Orn(CH(NH2)2)]ENK-OH),Kd,"protein: STAM2 SH3 domain, PDB entry 1uj0",27 µM (active)
CC[C@H](C)[C@H](N)C(=O)N[C@@H](CCC(N)=O)C(=O)N1CCC[C@H]1C(=O)N1CCC[C@H]1C(=O)N1CCC[C@H]1C(=O)N[C@H](C(=O)N[C@@H](CC(N)=O)C(=O)N[C@@H](CCCNC(N)N)C(=O)N[C@@H](CC(N)=O)C(=O)N[C@@H](CC(C)C)C(=O)N[C@@H](CCCCN)C(=O)N1CCC[C@H]1C(=O)N[C@@H](CC(=O)O)C(=O)N[C@H](C=O)CCCNC(N)N)C(C)C (H-IQPPPVN[Orn(CH(NH2)2)]NLKPD[Orn(CH(NH2)2)]-aldehyde),Kd,"protein: GROWTH FACTOR RECEPTOR-BOUND PROTEIN 2 SH3 DOMAIN, PDB entry 2vwf",8.7 µM (active)
CN1C=CN(CCCN2c3ccccc3Sc3ccc(C(F)(F)F)cc32)C=C1,Kd,"protein: human calmodulin (CaM), PDB entry 1ctr",1 µM (active)
COC(=O)c1cc(N)cc(-c2c(C)noc2C)c1,Kd,"protein: ATPase family AAA domain-containing protein 2 ATAD2A bromodomain, PDB entry 4tte",202 µM (active)
Cn1cc(O[C@@H]2O[C@H](CO)[C@H](O)[C@H](O)[C@H]2O)c2ccccc21,Kd,"protein: PA-I galactophilic lectin, PDB entry 4ljh",19.4 µM (active)
CC(C)[C@H](NC(=O)CNC(=O)CNC(=O)[C@@H](NC(=O)[C@H](C)N)[C@@H](C)O)C(=O)N[C@@H](CCCC[N+](C)(C)C)C(=O)N[C@@H](CCCCN)C(=O)N1CCC[C@H]1C(=O)N[C@@H](Cc1cnc[nH]1)C(=O)N[C@@H](CCCNC(N)N)C(=O)N[C@H](C)Cc1ccc(O)cc1 (H-ATGGV[Lys(Me3)]KPH[Orn(CH(NH2)2)]-X1),Kd,"protein: PHD finger protein 1, PDB entry 2m0o",4.2 µM (active)
CC[C@H](C)[C@H](NC(=O)[C@H](Cc1cnc[nH]1)NC(=O)[C@@H](NC(=O)[C@H](CCCNC(N)N)NC(=O)[C@H](CCCCN)NC(=O)[C@@H](N)CCCNC(N)N)[C@@H](C)CC)C(=O)NCC(=O)N1CCC[C@H]1C(=O)NCC(=O)N[C@@H](CCCNC(N)N)C(=O)N[C@@H](C)C(=O)N[C@@H](Cc1ccccc1)C(=O)N[C@@H](Cc1ccc(O)cc1)C(=O)N[C@@H](C)C(=O)N[C@H](C=O)[C@@H](C)O,Kd,"protein: anti-HIV-1 Fab 537-10D, PDB entry 3ghe",1.3 µM (active)
CC(=O)NCCCC[C@H](NC(=O)[C@@H](NC(=O)CNC(=O)CNC(=O)[C@@H](NC(=O)[C@@H](N)CO)[C@@H](C)O)C(C)C)C(=O)N[C@@H](CCCCN)C(=O)N1CCC[C@H]1C(=O)N[C@@H](Cc1cnc[nH]1)C(=O)N[C@@H](CCCNC(N)N)C(=O)N[C@@H](Cc1ccc(O)cc1)C(=O)N[C@@H](CCCCN)C(=O)N[C@@H](CS)C(=O)O,Kd,"protein: Histone acetyltransferase PCAF, PDB entry 2rnx",402 µM (active)
O[C@@H]1[C@H](O)[C@@H](O[P+](O)(O)O)[C@H](O[P+](O)(O)O)[C@@H](O)[C@@H]1O[P+](O)(O)O,Kd,"protein: Ligand-Binding Domain of rat InsP3 Receptor, PDB entry 3t8s",0.00282 µM (active)
same,Kd,"protein: Rabphilin-3A, PDB entry 4np9",9.4 µM (active)
